Eight compounds from PubChem BioAssay (NCATS) can be followed below.

For assay [1], the system named is CRL-7250. Description: Cytotoxic Profiling of Annotated Libraries Using Quantitative High-Throughput Screening (AID 1296008). Further: potency means the concentration at half of the fitted maximal effect. On max response: on the % scale 0 is the no-effect control and ±100 the full control effect. The conditions noted are these: Five cell lines viability, CellTiter-Glo ATP luminescence, 48-72 h; max response: hits give low values. Put shortly: (§1)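 Compounds were pin-transferred onto cells and incubated 48 or 72 hr at 37 degree Celsius, 95% humidity. CellTiter-Glo was added, plates sat 10 min at room temperature, then ATP-coupled luminescence was imaged as the viability read-out.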
For orientation: Cellular ATP, detected with luciferase, serves as a proxy for viable cell number.

Another assay deals with HEK293. The assay is described as above. The conditions noted are these: Five cell lines viability, CellTiter-Glo ATP luminescence, 48-72 h; max response: hits give low values. Put shortly:
as §1

Assay [2] concerns HaCat. Described as above. The conditions noted are these: Five cell lines viability, CellTiter-Glo ATP luminescence, 48-72 h; max response: hits give low values. Put shortly:
as §1

In the next assay the test system is KB-3-1. The description is as above. The conditions noted are these: Five cell lines viability, CellTiter-Glo ATP luminescence, 48-72 h; max response: hits give low values. Put shortly: as §1
Another assay concerns NIH3T3. Described as above. The conditions noted are these: Five cell lines viability, CellTiter-Glo ATP luminescence, 48-72 h; max response: hits give low values. Put shortly: as §1
For a further assay, the system named is HEK293T. Description: qHTS assay to identify novel small-molecules to repurpose for Merkel cell carcinoma treatment (AID 1296009). The conditions noted are these: MCC and control cell lines, CellTiter-Glo viability, 72 h; at 44.8 µM (top of the series). The gist of the method: (§2)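 Viability readout: ATP luminescence (CellTiter-Glo) after 72 hr drug exposure at 37 degree celsius. Dose-response format was 8 points for NPC and 11 points for MIPE; data normalized to in-plate controls.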

Assay [3] deals with CRL-7250. The description is as above. The conditions noted are these: MCC and control cell lines, CellTiter-Glo viability, 72 h; series mostly up to 44.8 µM. The gist of the method:
as §2

Assay [4] has as its system HACAT. The description is as above. The conditions noted are these: MCC and control cell lines, CellTiter-Glo viability, 72 h; at 44.8 µM (top of the series) unless noted. The gist of the method: as §2
A further assay deals with N140. In words: qHTS profiling for inhibitors of Plasmodium falciparum proliferation (AID 504749).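 Further: 0% = DMSO vehicle and full inhibition = artemisinin control.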 The conditions noted are these: P. falciparum in erythrocytes, SYBR Green DNA, 72 h; series mostly up to 28.7 µM. The gist of the method: (§3)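 Quantitative HTS: compounds pinned into medium, infected erythrocytes added (0.3% parasitemia, 2.5% hematocrit), 72 h culture at 37 C under 5% CO2. Saponin/Triton lysis with SYBR Green I, overnight RT, then fluorescence read.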
Background: qHTS replaces the single test concentration by a dilution series.

In the next assay the test system is P93_24. The description is as above. The conditions noted are these: P. falciparum in erythrocytes, SYBR Green DNA, 72 h; series mostly up to 28.7 µM. The gist of the method: as §3
For the next assay, the system named is P94_40. The description is as above. The conditions noted are these: P. falciparum in erythrocytes, SYBR Green DNA, 72 h; series mostly up to 28.7 µM. Put shortly: as §3
Another assay concerns PAD. The assay is described as above. As to conditions: P. falciparum in erythrocytes, SYBR Green DNA, 72 h; series mostly up to 28.7 µM. The gist of the method:
as §3

The next assay deals with PC15. Described as above. As to conditions: P. falciparum in erythrocytes, SYBR Green DNA, 72 h; series mostly up to 28.7 µM. The gist of the method:
as §3

For another assay, the system named is PC26. Described as above. The conditions noted are these: P. falciparum in erythrocytes, SYBR Green DNA, 72 h; series mostly up to 28.7 µM. The gist of the method: as §3
A further assay deals with PC49. Described as above. As to conditions: P. falciparum in erythrocytes, SYBR Green DNA, 72 h; series mostly up to 28.7 µM. The gist of the method: as §3
A further assay has as its system SC27B. Described as above. The conditions noted are these: P. falciparum in erythrocytes, SYBR Green DNA, 72 h; series mostly up to 28.7 µM. Put shortly:
as §3

In the next assay the test system is TAB109. The description is as above. As to conditions: P. falciparum in erythrocytes, SYBR Green DNA, 72 h; series mostly up to 28.7 µM. The gist of the method: as §3
For a further assay, the system named is TAB113. Described as above. As to conditions: P. falciparum in erythrocytes, SYBR Green DNA, 72 h; series mostly up to 28.7 µM. The gist of the method: as §3
A further assay concerns TAB165. The description is as above. The conditions noted are these: P. falciparum in erythrocytes, SYBR Green DNA, 72 h; series mostly up to 28.7 µM. The gist of the method:
as §3

The next assay has as its system W2. The assay is described as above. As to conditions: P. falciparum in erythrocytes, SYBR Green DNA, 72 h; series mostly up to 28.7 µM. Put shortly:
as §3

Values joined by “and” are separate entries in the source; they are usually repeats but may differ in a detail not shown here. Equal values may be shown once. Inconclusive results are not listed. Some compounds were tested as several samples or in several runs, with calls that do not always agree. Values without a mark were called inactive. Active and inactive are the calls of the source. The call rests on the fitted dose curve; in most records, active means well fitted inhibition curve with a large enough effect; inconclusive means small, poorly fitted or top-dose-only effect; inactive means flat fitted curve, though single readings scatter.
Further: nearly all actives have a fitted effect of over 60% in size.

Regarding `Cc1cccc(C)c1NC(=O)CN1CCCC1=O`, the max response in the assay on CRL-7250 [1] is 0.285% and 2.07%; with HEK293, 2.15%; in the assay on HaCat [2] it was 3.48% and 0.767%; with KB-3-1 it was -16.8% and -6.89%; with NIH3T3, 1.47% and -1.95%. In addition, the compound was classed as inactive with HEK293 and with HEK293T.

For `CCCN1CCC[C@@H]2Cc3nc(N)ncc3C[C@H]21`, the result in the assay with CRL-7250 [1], in the assay with HaCat [2], in the assay with CRL-7250 [3] and in the assay with HACAT [4] was inactive. In addition, the max response with HEK293 is -17.9%; in the assay on KB-3-1 it was 14.3%; in the assay on NIH3T3, -7.61%.

`NCC1(CC(=O)O)CCCCC1`: the Potency result in the assay with N140, in the assay on P93_24, with P94_40, with PAD, in the assay on PC15 and in the assay with PC26 was “inactive” throughout. In addition, the Potency result in the assay with PC49, in the assay with SC27B, in the assay with TAB109, in the assay on TAB113, in the assay with TAB165 and in the assay with W2 was “inactive” each time. In addition, the max response in the assay on CRL-7250 [1] was -5.5% and -5.6%; with HEK293, 4.46%; in the assay with KB-3-1 it was -11.6% and 17.1%; in the assay on NIH3T3 it was -2.27% and -4.04%. The compound was called inactive with HEK293, with HaCat [2], in the assay on HACAT [4] and with HEK293T.

Take `COc1ccc(C(=O)c2c(C)n(CCN3CCOCC3)c3ccccc23)cc1`: the Potency result in the assay with N140, in the assay on P93_24, with PAD, in the assay on PC15, in the assay on PC49 and with SC27B was “inactive” in each case. The Potency entry with TAB109, in the assay with TAB113, with TAB165 and with W2 was “inactive” in each case. Besides, the max response is -23.7% with CRL-7250 [1]; -9.73% with HEK293; -26.9% in the assay with HaCat [2]; 5.69% and 21.2% in the assay on KB-3-1; -11.5% with NIH3T3. Further, the compound was classed as inactive in the assay with CRL-7250 [1], in the assay on HaCat [2], in the assay on NIH3T3, in the assay on CRL-7250 [3] and in the assay with HACAT [4].

Consider `COC[C@H]1OC(=O)c2coc3c2[C@@]1(C)C1=C(C3=O)C2CCC(=O)[C@@]2(C)C[C@H]1OC(C)=O` (some centres not stated), for which the max response in the assay with CRL-7250 [1] was -6.6%; in the assay with HEK293, -95.7% and 0.842%; in the assay on HaCat [2], -21.4%; in the assay with KB-3-1 it was -5.47%. For the same compound, the outcome in the assay with HaCat [2], in the assay with KB-3-1 and with HACAT [4] was inactive.

Regarding `O=C1CC[C@@]2(O)[C@H]3Cc4ccc(O)c5c4[C@@]2(CCN3CC2CC2)[C@H]1O5`, the max response with CRL-7250 [1] was -7.93%; in the assay with HEK293, -3.14% and -3.82%; in the assay on KB-3-1, 6.29%; in the assay on NIH3T3 it was -0.716%. Moreover, the outcome in the assay on CRL-7250 [1], in the assay on HaCat [2], in the assay on KB-3-1, with NIH3T3, in the assay with CRL-7250 [3] and with HACAT [4] was inactive.

For the compound `COc1ccc(Cc2nccc3cc(OC)c(OC)cc23)cc1OC`, the Potency was 5.31 µM (active) in the assay with CRL-7250 [1] and 8.41 µM (active) with HEK293. In addition, the max response with CRL-7250 [1] was 2.23%; in the assay with HaCat [2] it was -4.38% and -16.7%; with KB-3-1, -20.5% and -0.283%; in the assay on NIH3T3 it was -6.53%.

With `Cn1cc(C2=C(c3cn(C4CCN(Cc5ccccn5)CC4)c4ccccc34)C(=O)NC2=O)c2ccccc21`, the max response is -3.19% and -9.47% in the assay on CRL-7250 [1]; -3.71% and -0.888% in the assay with HEK293; -7.11% in the assay on HaCat [2]; 7.73% and 20.1% in the assay on KB-3-1. Moreover, the result with NIH3T3 was inactive.
